Cruzain Triton: cruzain (T. cruzi) inhibition with detergent. P25779. purified cruzain, Z-FR-AMC fluorescence, 0.01% Triton. Potency, µM, hits mostly inhibitors. 200,000 tested, 0.43% active. AID 1478; also: nearly all actives have a fitted effect of over 40% in size
Target sequence (P25779 123-467 limits assumed): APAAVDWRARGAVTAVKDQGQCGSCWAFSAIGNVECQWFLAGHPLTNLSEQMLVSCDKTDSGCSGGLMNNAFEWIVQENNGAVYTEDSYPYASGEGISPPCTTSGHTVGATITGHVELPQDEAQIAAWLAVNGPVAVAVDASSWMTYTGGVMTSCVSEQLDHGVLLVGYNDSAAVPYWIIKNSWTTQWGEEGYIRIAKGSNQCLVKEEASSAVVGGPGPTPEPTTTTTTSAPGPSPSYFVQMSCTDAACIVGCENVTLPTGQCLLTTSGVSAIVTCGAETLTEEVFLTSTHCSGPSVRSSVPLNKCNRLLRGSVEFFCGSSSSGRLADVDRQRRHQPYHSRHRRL
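Compounds were screened in titration against cruzain (1.5 nM) with 0.01% Triton X-100 to counter colloidal aggregation. Activity was the AMC fluorescence increase over 60 s after adding 2 uM Z-FR-AMC at pH 5.5.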
Cruzain noTriton: inhibitors of Trypanosoma cruzi cruzain without detergent; 200,000 tested, 2.3% active; P25779; Potency, µM, hits mostly inhibitors; purified cruzain, Z-FR-AMC fluorescence, no detergent; also: nearly all actives have a fitted effect of over 40% in size
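Detergent-free condition (0.00005% Triton X-100) in acetate buffer pH 5.5 with DTT. 1.5 nM enzyme and compound were pre-mixed 15 min, then 2 uM Z-FR-AMC substrate added; reaction progress from fluorescence change between first and third reads (60 s).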
A number is an active result; . = inactive; ? = inconclusive. A selection: hits, their analogues and other compounds. The true share with any hit is near 2.5%. Calls follow the shape of the dose curve; as a rule, active = well fitted curve in the direction sought with a large enough effect; inconclusive = small, poorly fitted or top-dose-only effect, or another doubt; inactive = no such curve, though single readings can be large; an effect the other way counts as inactive or inconclusive.

SMILES	Cruzain Triton	Cruzain noTriton
CCc1ccc2occ(CC(=O)Nc3c(C(=O)Nc4ccc(C)cc4)oc4ccccc34)c2c1	.	.
CCN(CC)S(=O)(=O)c1ccc(Cl)c(NC(=O)COc2ccc(OC)cc2[N+](=O)[O-])c1	.	13µM
CCc1ccc(NC(=O)CS(=O)CC(=O)NC(C)CCc2ccco2)cc1 (stereo unspecified)	.	25µM
Fc1ccc(-c2cn3cc(Cc4ccccc4)sc3n2)cc1	.	.
Cc1cccc(N=C2NC(=O)/C(=C/c3cccs3)S2)c1	.	?
COc1ccc(-n2nnnc2C2CCN(S(=O)(=O)c3ccc(C)cc3)CC2)cc1	.	.
CCOc1ccc(-c2nnc(SCC(=O)Nc3ccc(C)cc3C)o2)cc1	.	.
O=C(NC(=S)Nc1ccccc1N1CCCC1)c1ccc([N+](=O)[O-])cc1	.	?
COc1cc(OC)c(NC(=O)N2CC=C(c3c[nH]c4ccccc34)CC2)cc1Cl	.	20µM
C[C@@H](C(=O)Nc1ccc2ccccc2c1)[C@@H]1C[C@@]1(C)[C@@H](NS(=O)(=O)c1ccc(-c2ccccc2)cc1)c1ccccc1	.	3.2µM
CC(=O)c1cccc(NC(=O)c2ccc(Cl)c(S(=O)(=O)N3CCOCC3)c2)c1	.	.
CCN(CC)c1ccc(NS(=O)(=O)c2cc(-c3onc(C)c3C)ccc2OC)c(C)c1	.	.
CCOc1ccc(S(=O)(=O)N2CCN(c3ccc(Cl)c(Cl)c3)CC2)c2ccccc12	.	.
O=C(COc1cc(O)c2c(=O)cc(-c3ccccc3)oc2c1)c1ccc(F)cc1	.	13µM
Cc1ccc(CO/N=C\Cc2snc(Sc3ncc(C(F)(F)F)cc3Cl)c2C#N)cc1	.	3.98µM
COc1ccc(S(=O)(=O)n2nc(OC(=O)c3ccco3)cc2N)cc1	13µM	20µM
Cc1ccc2c(CC(=O)Nc3ccc(S(=O)(=O)N4CCCCC4)cc3)coc2c1C	.	25µM
Cc1csc2nc(-c3cccc(NS(C)(=O)=O)c3)cn12	.	.
Cc1ccc(NC(=O)c2c(C)nc3sc(C(=O)Nc4ccc(F)cc4)c(N)c3c2-c2ccc(Cl)cc2)c(C)c1	.	.
COc1ccccc1CNC(=O)CN1C(=O)CSc2ccc(S(=O)(=O)N3CCCCC3)cc21	.	.
O=C(CCN1C(=O)c2ccccc2C1=O)Nc1ccc(-c2nc3ccccc3s2)cc1	.	25.1µM
COc1ccc(CCNc2nc(SCc3ccccc3F)nc3ccccc23)cc1OC	.	.
CCc1nnc(NC(=O)c2ccc(S(=O)(=O)N3CCCCCC3)cc2)s1	.	13µM
COc1ccc(NC(=O)c2c(NCc3ccc(OC)c(OC)c3OC)sc3c2CCC3)c(OC)c1	.	.
CCN(CC)c1ccc(C(=O)NCc2ccc3c(c2)CCN3C(=O)c2ccc(F)cc2)cc1	.	.
SMILES	Cruzain Triton	Cruzain noTriton
O=[N+]([O-])c1ccc(N2CCN(c3nc(-c4ccc(Cl)cc4)cs3)CC2)cc1	.	13µM
COC(=O)CC[C@@H](C)C1CC[C@H]2[C@H]3CC[C@H]4C[C@@H]5CCC4(C)[C@@]3(O5)[C@@H](Br)[C@@H](Br)[C@@]12C (stereo partly specified)	.	.
COc1ccc(-c2nn(-c3ccccc3)cc2C(=O)Nc2ccccc2OC)cc1	.	.
Cc1ccc2occ(CC(=O)N(Cc3ccc(Cl)cc3)C3CCS(=O)(=O)C3)c2c1 (stereo unspecified)	.	?
Cc1ccc2nc(-c3ccc(NC(=O)CCN4C(=O)c5ccccc5C4=O)cc3)sc2c1	.	?
Cc1ccccc1NC(=O)CSc1nc(N2CCCCC2)nc(N2CCCCC2)n1	.	.
Nn1c(SCC(=O)NC2CCCCC2)nnc1-c1ccc(Cl)cc1	.	.
Cc1nn(-c2nc3ccccc3s2)c(N)c1Sc1ccc(F)cc1	.	12.6µM
CC1=C(c2ccc(C)c(C)c2)S(=O)(=O)N(Cc2ccc(C(=O)NCc3ccccc3F)cc2)C1=O	.	25µM
CC(=O)c1c(C)[nH]c(C(=O)COC(=O)CCSc2ccccc2)c1C	15.8µM	?
CCOc1ccc(Cl)cc1S(=O)(=O)N1CCN(c2ccc(F)cc2)CC1	.	.
COc1ccc2[nH]c(=O)c(CN(Cc3cccs3)S(=O)(=O)c3cccc4nsnc34)cc2c1	.	31.6µM
COc1ccc(NS(=O)(=O)c2ccc(NC(=S)NC(=O)c3ccc(Br)cc3)cc2)nn1	.	.
Cc1ccc2c(CC(=O)Nc3ccc(S(=O)(=O)N4CCCC(C)C4)cc3)coc2c1 (stereo unspecified)	.	?
CCOc1ccccc1NC(=O)CSc1nc2c(oc3ccccc32)c(=O)n1-c1ccc(C)c(C)c1	.	.
COc1ccc(-n2c(C)cc(C(=O)COC(=O)Cc3n[nH]c(=O)c4ccccc34)c2C)cc1	.	?
Cc1cc(-c2csc(N)n2)c(C)n1-c1ccc(Cl)c(Cl)c1	.	13µM
CC1CCN(c2ncnc3c2cnn3-c2ccc(F)cc2)CC1	.	.
O=C(Nc1ccc(Cl)c(C(F)(F)F)c1)C(Cc1ccccc1)NS(=O)(=O)c1cccc2nsnc12 (stereo unspecified)	.	20µM
CCCCOC(=O)c1ccc(NC(=O)CSc2nc3c(c(=O)[nH]2)CCC3)cc1	.	.
COc1cccc(/C=C/c2nc(C#N)c(NC3CCCCC3)o2)c1	.	.
CCOC(=O)C1=C(CSc2nc(-c3ccccc3)ccc2C#N)OC(N)=C(C#N)C1c1ccccc1 (stereo unspecified)	.	25.1µM

Screening data from PubChem BioAssay.
